# According to PubChem BioAssay (NCATS):
# Records with an inconclusive call do not appear. A number with no mark means an inactive call. Active and inactive are the calls of the source. Calls follow the shape of the dose curve; as a rule, active = well fitted curve in the direction sought with a large enough effect; inconclusive = small, poorly fitted or top-dose-only effect, or another doubt; inactive = no such curve, though single readings can be large; an effect the other way counts as inactive or inconclusive.
# What was measured:
# [1] = Quantitative highthroughput screen to assess conditional lethalithy of NOMO1 cells grown in RPMI1640 with dialyzed fetal bovine serum (RPMI+ds) (AID 1963877); details: NOMO1 in RPMI+dialyzed FBS viability, ATP luminescence, 48 h; series mostly up to 45.8 µM; also: nearly all actives have a fitted effect of over 30% in size; also: potency is read from the fitted curve at half-maximal effect;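 as to viability: 100% = DMSO control wells and 0% = empty wells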
# Summary of the method: (§1)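 Each medium arm—HPLM with 10% dialyzed FBS, or RPMI1640 with 5 mM glucose and 10% untreated or dialyzed FBS—was screened against an 11-point, 3-fold compound titration for 48 h at 37 °C, with CellTiter-Glo luminescence as endpoint.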
# [2] = Quantitative highthroughput screen to assess conditional lethalithy of P12 Ichikawa cells grown in Human Plasma-Like Medium with dialyzed fetal bovine serum (HPLM+ds) (AID 1963879); details: ATP luminescence, 48 h; Potency: viability; series mostly up to 45.8 µM; also: nearly all actives have a fitted effect of over 35% in size; also: potency is read from the fitted curve at half-maximal effect
# Summary of the method: as §1
# [3] = Quantitative highthroughput screen to assess conditional lethalithy of P12 Ichikawa cells grown in RPMI1640 with dialyzed fetal bovine serum (RPMI+ds) (AID 1963880); details: ATP luminescence, 48 h; Potency: P12-Ichikawa viability; series mostly up to 45.8 µM; also: nearly all actives have a fitted effect of over 35% in size; also: potency is read from the fitted curve at half-maximal effect;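 as to viability: 100% = DMSO wells and 0% = empty wells on each plate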
# Summary of the method: as §1
# [4] = Quantitative highthroughput screen to assess conditional lethalithy of P12 Ichikawa cells grown in RPMI1640 with untreated serum (RPMI+s) (AID 1963881); details: ATP luminescence, 48 h; Potency: viability; series mostly up to 45.8 µM; also: nearly all actives have a fitted effect of over 35% in size; also: potency is read from the fitted curve at half-maximal effect;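 as to viability: 100% = DMSO wells and 0% = empty wells without cells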
# Summary of the method: as §1
# [5] = Quantitative highthroughput screen to assess conditional lethalithy of SEM cells grown in Human Plasma-Like Medium with dialyzed fetal bovine serum (HPLM+ds) (AID 1963882); details: SEM B-ALL cells in HPLM+ds, CellTiter-Glo viability, 48 h; series mostly up to 45.8 µM; also: nearly all actives have a fitted effect of over 35% in size; also: potency is read from the fitted curve at half-maximal effect
# Summary of the method: as §1
# [6] = Quantitative highthroughput screen to assess conditional lethalithy of SEM cells grown in RPMI1640 with dialyzed fetal bovine serum (RPMI+ds) (AID 1963884); details: SEM B-ALL cells, RPMI+dialyzed FBS, CellTiter-Glo viability, 48 h; series mostly up to 45.8 µM; also: nearly all actives have a fitted effect of over 35% in size; also: potency is read from the fitted curve at half-maximal effect;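 as to viability: 100% = DMSO control wells and 0% = empty wells without cells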
# Summary of the method: as §1
# [7] = Quantitative highthroughput screen to assess conditional lethalithy of SEM cells grown in RPMI1640 with unreated serum (RPMI+s) (AID 1963883); details: SEM B-ALL cells, CellTiter-Glo viability, 48 h; series mostly up to 45.8 µM; also: nearly all actives have a fitted effect of over 35% in size; also: potency is read from the fitted curve at half-maximal effect;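 as to viability: 100% = DMSO wells and 0% = empty wells without cells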
# Summary of the method: as §1
# [8] = Quantitative highthroughput screen to assess conditional lethalithy of NOMO1 cells grown in Human Plasma-Like Medium with dialyzed fetal bovine serum (HPLM+ds) (AID 1963878); details: NOMO1 AML cells in HPLM+ds, CellTiter-Glo viability, 48 h; series mostly up to 45.8 µM; also: nearly all actives have a fitted effect of over 35% in size; also: potency is read from the fitted curve at half-maximal effect;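 as to viability: 100% = DMSO wells and 0% = empty wells on each plate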
# Summary of the method: as §1
# [9] = Cellular viability qHTS for adrenocortical cancer (ACC) cell line SW-13 (AID 1963989); details: SW-13 ACC cells viability, CellTiter-Glo, 48 h; activity (max response): active compounds read low;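 also: cells grown in serum-free medium with ITS supplement; % is scaled to controls: 0 for no effect and ±100 for the full control effect; nearly all actives have a fitted effect of over 65% in size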
# Summary of the method: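 SW-13 cells in ITS-supplemented serum-free DMEM were plated overnight, then exposed for 48 h at 37C to compound titrations (up to 46 uM final). Viability was read by CellTiter-Glo luminescence; four-parameter logistic fits gave IC50 and efficacy.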
# [10] = Cellular viability qHTS for adrenocortical cancer (ACC) cell line NCI-H295R (AID 1963990); details: CellTiter-Glo ATP luminescence, 48 h; series mostly up to 46.1 µM;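 also: 0% = DMSO only wells and -100% = full killing with cytotoxic reference compound; nearly all actives have a fitted effect of over 60% in size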
# Summary of the method: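 Luminescent ATP read-out (CellTiter-Glo, 20 min RT) after 48 h drug exposure of NCI-H295R cells; a titration up to 46 uM final. Data normalized to doxorubicin (100% inhibition) and DMSO (0%); 4-parameter fit gives IC50, max response.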
Structure (SMILES),Potency [1],Potency [2],Potency [3],Potency [4],Potency [5],Potency [6],Potency [7],Potency [8],activity (max response) [9] [%],Potency [10]
Cc1cc(-c2nnc3n2CCCCC3)c(C)n1-c1ccccc1,inactive,inactive,inactive,inactive,inactive,inactive,–,–,–,–
CCC1=C[C@@H]2CN(C1)Cc1c([nH]c3ccccc13)[C@@](C(=O)OC)(c1cc3c(cc1OC)N(C)[C@@H]1[C@@](O)(C(=O)OC)[C@H](OC(C)=O)[C@]4(CC)C=CCN5CC[C@]31[C@@H]54)C2,74.3 nM (active),–,–,20.9 nM (active),59 nM (active),–,20.9 nM (active),–,–,–
N#Cc1ccc(COC[C@H]2O[C@@H](n3c(NCc4ccc(Cl)c(Cl)c4)nc4c(N)ncnc43)[C@@H](O)[C@@H]2O)cc1,–,inactive,–,–,–,–,–,7430 nM (active),–,–
CCC[C@H](NC(=O)C(C#N)=Cc1cccc(Br)n1)c1ccccc1,–,–,26400 nM (active),–,–,–,–,20900 nM (active),–,–
OC[C@H]1O[C@@H](Oc2cc(O)cc(C=Cc3ccc(O)cc3)c2)[C@H](O)[C@@H](O)[C@H]1O,2350 nM (active),inactive,inactive,inactive,inactive,inactive,inactive,–,–,–
CC1(C)C(=O)N(CCN2CCC(C(=O)c3ccc(F)cc3)CC2)c2ccccc21,18700 nM (active),inactive,–,inactive,inactive,inactive,inactive,–,–,–
Oc1ccc(C=Cc2cc(O)cc(O)c2)cc1,–,–,–,–,–,–,–,14800 nM (active),–,–
O=c1[nH]c(=O)n([C@H]2C[C@@H](O)[C@@H](CO)O2)cc1F,14.8 nM (active),83.3 nM (active),74.3 nM (active),–,23.5 nM (active),–,2350 nM (active),–,–,–
CC(=NNC(=S)N1CCC1)c1ccccn1,5.3 nM (active),5.3 nM (active),6.6 nM (active),5.9 nM (active),2.6 nM (active),2.1 nM (active),3.3 nM (active),–,–,–
CC(C)c1c(C(=O)Nc2ccccc2)c(-c2ccccc2)c(-c2ccc(F)cc2)n1CC[C@H](O)C[C@@H](O)CC(=O)O,16600 nM (active),–,–,–,inactive,–,–,18700 nM (active),–,–
Clc1ccc2c(N3CCN(CCCN4CCN(c5ccnc6cc(Cl)ccc56)CC4)CC3)ccnc2c1,inactive,–,–,–,–,–,7240 nM (active),inactive,-23.4,inactive
Cn1cc(-c2cnn3c(N)c(Br)c([C@H]4CCCNC4)nc23)cn1,–,2960 nM (active),2640 nM (active),2640 nM (active),935 nM (active),1050 nM (active),2350 nM (active),1320 nM (active),–,–
Cn1cc(-c2ccc3ncc(Cc4ccc5ncccc5c4)n3n2)cn1,–,inactive,inactive,inactive,8330 nM (active),10500 nM (active),9350 nM (active),inactive,2.95,inactive
CC(C)N1[N]C(=C2C=c3cc(O)ccc3=N2)c2c(N)ncnc21,7430 nM (active),–,–,4180 nM (active),1480 nM (active),2640 nM (active),2960 nM (active),935 nM (active),–,–
NNCCc1ccccc1,inactive,inactive,inactive,inactive,–,–,–,–,-8.17,inactive
CNC(=O)c1ccccc1Sc1ccc2c(C=Cc3ccccn3)n[nH]c2c1,–,7430 nM (active),–,–,–,4690 nM (active),5260 nM (active),4180 nM (active),–,–
Cc1ccc(NC(=O)c2cccc(N(C)C)c2)cc1NC(=O)c1ccc(O)cc1,inactive,inactive,inactive,inactive,inactive,inactive,inactive,–,–,inactive
COc1ccc(-c2oc3cc(OC)ccc3c2C(=O)c2ccc(C#N)cc2)cc1,–,1870 nM (active),2960 nM (active),1320 nM (active),inactive,inactive,inactive,–,–,–
CC(C)n1c(C=C[C@H](O)C[C@H](O)CC(=O)O)c(-c2ccc(F)cc2)c2ccccc21,–,5900 nM (active),4690 nM (active),4690 nM (active),–,–,–,–,–,–
O=C(NCc1ccncc1)C12C[C@H]3C[C@@H](C1)CC(c1ccc(Cl)cc1)(C3)C2,–,11800 nM (active),20900 nM (active),20900 nM (active),14800 nM (active),13200 nM (active),7430 nM (active),–,–,inactive
CO[C@H]1O[C@@H]2O[C@@]3(C)CC[C@@H]4[C@@H](C)CC[C@@H]([C@H]1C)[C@@]24OO3,–,inactive,14800 nM (active),16600 nM (active),inactive,–,–,–,–,–
